# From PubChem BioAssay (NCATS)
# Active and inactive are the calls of the source. Calls come from the whole dose curve; as a rule, active = well fitted inhibition curve with a large enough effect; inconclusive = small, poorly fitted or top-dose-only effect; inactive = flat fitted curve, though single readings scatter.
# Molecular target: DNA polymerase III PolC-type (Bacillus subtilis (strain 168)) (UniProt P13267)
# Assay: qHTS Validation Assay for the Inhibitors of DNA Replication in Gram-Positive Bacteria (AID 485295);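 for activity change, negative = inhibition: reconstituted holoenzyme with PolC plus beta clamp SSB and primase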
# Settings: Gram-positive bacterial DNA replication assay; series mostly up to 57.1 µM; activity change, negative = inhibition: at the top concentration
# Method: B Subtilis DNA polymerase III holoenzyme complex was assayed for DNA production by fluorescent detection of the double-stranded DNA product with PicoGreen dye. The holoenzyme complex was reconstituted from the following purified protein components: DNA Polymerase III, beta subunit processivity factor, SSB single-stranded DNA binding protein, and Primase. Single-stranded, circular M13Gori was used as a substrate with dNTPs and NTPs also supplied to the substrate reagent. Compounds from the NCGC collection were incubated with the holoenzyme mixture for […] at room temperature to allow binding to occur, and then the reaction was started by the addition of substrate. After 30 min incubation at room temperature, PicoGreen solution containing EDTA was added to stop the reaction and to visualize the double-stranded DNA produced. Reaction progress was measured in a ViewLux CCD imager in fluorescence intensity mode by using 480 nm excitation and 540 nm emission filter set.
# 1. Thaw screening compounds.
# 2. Label assay plates. Prepare pipette tips, reagent reservoirs, buffers and controls.
# 1. Thaw Enzymes, DNA template, Nucleotides and PicoGreen dye concentrate. Thawed enzymes are stable on ice for ~1
# week. Other thawed components are stable indefinitely.
# 2. Prepare sufficient quantities of Enzyme, Substrate and PicoGreen Quench mixes (according to Table II). For the number of
# compound plates being screened.
# 3. Ensure that the tip wash station reservoirs have clean water and turn on recirculating chiller so that the chilled deck position
# 1. Load 2 uL of EDTA controls (250 mM, Background, 100 % inhibition) and 2 uL of DMSO controls (Negative control, 0%
# inhibition) in the screening plates (flat-bottomed black 384-well polypropylene, Greiner Bio-one).
# 2. Place Enzyme mix reservoir on the chiller position of the liquid handler deck. Make sure that chiller will maintain
# temperature of Enzyme mix at 4degC. Substrate mix and PicoGreen Quench can be stored at room temp.
# 3. Program liquid handling robotics to dispense 18 uL of Enzyme mix into assay plates. Wash tips.
# 4. Aspirate and dispense 2 uL of compound from compound plates, mix and Incubate at room temperature for 10 minutes.
# 5. Aspirate 5 ul of Substrate mix, dispense into assay plates and mix by pipetting. Wash tips.
# 6. Incubate at room temperature (21 +/- 1 deg C) for 20 minutes.
# 7. Quench reactions by addition of 25 uL PicoGreen Quench mix and mix by pipetting (using HTS robotics or bulk reagent
# dispenser such as a Multidrop or uFill). Keep plates in the dark or stacked until ready to read fluorescence.
# 8. Read fluorescence intensity of plates on plate reader using "Fluorescein (Ex 485 nm/ Em 535 nm, 0.1s)" setting.
# Potency is the fitted concentration of half-maximal effect.
# DNA polymerase III PolC-type (Bacillus subtilis (strain 168)), sequence (P13267 whole entry, looked up): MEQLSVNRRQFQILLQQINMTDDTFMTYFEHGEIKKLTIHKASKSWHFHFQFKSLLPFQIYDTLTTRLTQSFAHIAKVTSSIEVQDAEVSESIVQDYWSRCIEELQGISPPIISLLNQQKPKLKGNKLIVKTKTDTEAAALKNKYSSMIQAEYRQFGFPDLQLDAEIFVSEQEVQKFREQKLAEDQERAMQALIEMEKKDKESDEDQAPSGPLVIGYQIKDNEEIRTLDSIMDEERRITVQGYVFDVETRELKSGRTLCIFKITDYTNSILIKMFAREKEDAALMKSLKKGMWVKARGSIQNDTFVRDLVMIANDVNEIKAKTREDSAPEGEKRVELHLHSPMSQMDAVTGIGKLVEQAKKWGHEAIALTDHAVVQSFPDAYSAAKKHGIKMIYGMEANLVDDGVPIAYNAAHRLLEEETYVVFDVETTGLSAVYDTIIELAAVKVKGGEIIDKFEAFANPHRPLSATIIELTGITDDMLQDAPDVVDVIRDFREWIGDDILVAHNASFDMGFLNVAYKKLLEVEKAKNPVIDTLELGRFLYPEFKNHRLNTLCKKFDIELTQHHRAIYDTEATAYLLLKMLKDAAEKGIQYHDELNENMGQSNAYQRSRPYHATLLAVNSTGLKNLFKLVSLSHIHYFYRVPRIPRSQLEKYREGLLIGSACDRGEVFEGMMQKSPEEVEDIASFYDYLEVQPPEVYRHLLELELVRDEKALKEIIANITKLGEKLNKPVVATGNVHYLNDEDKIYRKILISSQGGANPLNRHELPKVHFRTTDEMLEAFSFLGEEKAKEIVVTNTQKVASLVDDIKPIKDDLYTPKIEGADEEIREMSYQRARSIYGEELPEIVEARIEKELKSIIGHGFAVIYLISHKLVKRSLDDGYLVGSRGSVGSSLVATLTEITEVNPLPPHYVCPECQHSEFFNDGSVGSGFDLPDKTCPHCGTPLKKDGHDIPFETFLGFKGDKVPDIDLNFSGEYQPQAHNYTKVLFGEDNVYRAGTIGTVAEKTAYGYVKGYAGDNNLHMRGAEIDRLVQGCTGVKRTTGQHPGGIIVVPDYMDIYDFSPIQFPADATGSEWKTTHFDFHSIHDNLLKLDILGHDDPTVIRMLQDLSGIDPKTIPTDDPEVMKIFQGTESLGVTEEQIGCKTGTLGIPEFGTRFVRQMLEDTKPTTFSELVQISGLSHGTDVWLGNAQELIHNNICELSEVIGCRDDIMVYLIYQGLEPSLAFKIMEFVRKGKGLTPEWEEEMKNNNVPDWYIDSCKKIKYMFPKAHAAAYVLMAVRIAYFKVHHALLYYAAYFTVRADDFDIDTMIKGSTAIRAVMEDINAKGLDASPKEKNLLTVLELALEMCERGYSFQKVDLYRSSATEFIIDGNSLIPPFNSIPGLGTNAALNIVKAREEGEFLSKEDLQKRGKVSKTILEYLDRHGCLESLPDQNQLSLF
SMILES,Potency,"activity change, negative = inhibition"
O=C1Nc2ccc(I)cc2/C1=C/c1cc(Br)c(O)c(Br)c1,21.2 µM (active),
CC(C)C[C@H](NC(=O)[C@H](O)[C@H](N)Cc1ccccc1)C(=O)O,,2.6% (inactive)
N[C@H](C(=O)O)c1cc(O)cc(O)c1,,-2.15% (inactive)
CCCCCCC(=O)OC1CC(C)(C)NC(C)(C)C1,,-8.57% (inactive)
CCCCCCCCCCCCCCSCC(=O)O,,-7.83% (inactive)
CC(N)=NCCCC[C@@H](N)C(=O)O,,-1.28% (inactive)
CSc1nc(N)c2ncn([C@@H]3O[C@H](COP(=O)(O)OP(=O)(O)O)C(O)[C@H]3O)c2n1 (stereo not given in full),,-2.22% (inactive)
CO/N=C(\C(=O)N[C@@H]1C(=O)N2C(C(=O)O)=C(CSc3nc(=O)c(O)nn3C)CSC12)c1csc(N)n1 (stereo not given in full),,3.2% (inactive)
Cn1c(=O)c2c(nc(/C=C/c3cccc(Cl)c3)n2C)n(C)c1=O,,-2.86% (inactive)
CC1CNCCN1S(=O)(=O)c1cccc2cnccc12 (stereo not given),,3.61% (inactive)
O=C(O)CCC/C=C\C[C@@H]1[C@@H](/C=C/[C@H](O)C2Cc3ccccc3C2)[C@@H](F)C[C@@H]1O,,-4.14% (inactive)
N[C@@H](CCCC(=O)O)C(=O)O,,-6.23% (inactive)
NCCCCN,,-3.88% (inactive)
c1ccc2c(c1)CC(N1CCN(c3cccc4c3OCCO4)CC1)C2,,-3.11% (inactive)
O=c1onc2n1-c1cc(Br)ccc1OC2,,2.37% (inactive)
Clc1nccc2c1ccc1ccccc12,,-3.43% (inactive)
CCCCCC[C@@H]([C@@H](C)O)n1cnc2c(N)ncnc21,,3.27% (inactive)
N[C@@H](Cc1ccc(O)c(I)c1)C(=O)O,,5.27% (inactive)
N#C/C(=C\c1ccc(O)c(O)c1)C(=O)NCCc1ccccc1,,-5.67% (inactive)
COc1ccc(CCn2nnnc2C2(c3ccc(C)cc3)CC2)cc1,,-4.43% (inactive)

SMILES,Potency,"activity change, negative = inhibition"
C=CCN1CCc2c(cc(O)c(O)c2Cl)C(c2ccccc2)C1 (stereo not given),,-13.3% (inactive)
CC(O)C(O)[C@H]1CNc2nc(N)[nH]c(=O)c2N1 (stereo not given in full),,5.83% (inactive)
NC(Cc1cccc(-c2ccccc2CP(=O)(O)O)c1)C(=O)O (stereo not given),,6.96% (inactive)
COc1ccc(-c2ccc(N)[n+](CCCC(=O)O)n2)cc1,,1.09% (inactive)
CCCCCCCCCC(=O)NC(CN1CCOCC1)[C@H](O)c1ccccc1 (stereo not given in full),,-9.9% (inactive)
COc1ccccc1N1CCN(CCCCN2C(=O)c3ccccc3C2=O)CC1,,-1.42% (inactive)
CNC(=O)c1cc2c(cn1)[nH]c1ccccc12,,3.07% (inactive)
Nc1ncnc2c1nc(Sc1ccc(Cl)cc1)n2[C@H]1OC2COP(=O)(O)O[C@@H]2C1O (stereo not given in full),,-2.16% (inactive)
CN1CCc2cc(Cl)c(O)cc2[C@@H](c2ccccc2)C1,,3.86% (inactive)
CN1CCCC1CCOC(C)(c1ccccc1)c1ccc(Cl)cc1 (stereo not given),,-6.45% (inactive)
O=c1cc(O)cc(/C=C/c2ccc(O)c(O)c2)o1,21.2 µM (active),
CCN1C(=O)C=CC1=O,,-3.42% (inactive)
CCC1(O)CC2CN(CCc3c([nH]c4ccccc34)[C@@](C(=O)OC)(c3cc4c(cc3OC)N(C)C3[C@]45CCN4CC=C[C@@](CC)([C@@H](OC(C)=O)[C@]3(O)C(=O)OC)[C@H]45)C2)C1 (stereo not given in full),,3.05% (inactive)
CC(C)C[C@H](NC(=O)C1OC1C(=O)O)C(=O)NCCCCN=C(N)N (stereo not given in full),,-7.65% (inactive)
CCCN(CCc1ccccc1)C1CCc2c(O)cccc2C1 (stereo not given),,7.06% (inactive)
O=C(O)C1CCNCC1,,0.278% (inactive)
O=C1C2C=CC=CC2=NC(=S)N1CCN1CCC(=C(c2ccc(F)cc2)c2ccc(F)cc2)CC1 (stereo not given),,-2.02% (inactive)
Oc1ccc(Cn2cc[nH]c2=S)cc1,,2.82% (inactive)
C=CCN1CCc2c(cc(O)c(O)c2Br)[C@@H](c2ccccc2)C1,,-3.39% (inactive)
CC(=O)SC1CC2=CC(=O)CC[C@]2(C)C2CC[C@@]3(C)C(CC[C@@]34CCC(=O)O4)C12 (stereo not given in full),,4.91% (inactive)
